The values that follow come from PubChem BioAssay (Tox21).

Test [1] in a line: qHTS assay to test for compound auto fluorescence at 535 nm (green) in HEK293 cells (AID 720680).
Test [2] can be described thus: qHTS assay to test for compound auto fluorescence at 535 nm (green) in HEK293 cell free culture (AID 720682). Put shortly: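 Intrinsic compound fluorescence is measured in culture medium containing 10% FBS, with excitation at 485 nm and detection at 535 nm, referenced to fluorescein.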
A short description of test [3]: qHTS assay to test for compound auto fluorescence at 590 nm (red) in HepG2 cell free culture (AID 720684). In outline: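 Readout: intrinsic compound fluorescence at 590 nm emission after 540 nm excitation, scaled to Rose Bengal sodium. Matrix was cell-free MEM with 10% FBS; DMSO vehicle wells served as control.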
(In general: qHTS replaces the single test concentration by a dilution series.)

The nature of test [4]: qHTS assay to test for compound auto fluorescence at 460 nm (blue) in HepG2 cell free culture (AID 720685). Note: potency is the fitted concentration of half-maximal effect. Put shortly:
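Cell-free plates of MEM plus 10% FBS received 23 nL compound or DMSO vehicle; blue-channel (405/460 nm) intensity scored against triamterene as reference fluorophore.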

Test [5] in a line: qHTS assay to test for compound auto fluorescence at 460 nm (blue) in HepG2 cells (AID 720687). Note: potency is the fitted concentration of half-maximal effect. In outline: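 Cells (2,000/well in MEM with 10% FBS) attached overnight at 37 C, then were exposed to compound or DMSO for 1 hr at 37 C, 5% CO2. Fluorescence read at Ex/Em 405/460 nm, expressed as triamterene-equivalent signal.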
Test [6] in a line: qHTS assay to identify small molecule antagonists of the glucocorticoid receptor (GR) signaling pathway - cell viability counter screen (AID 720693). Note: nearly all actives have a fitted effect of over 55% in size.
Test [7] can be described thus: qHTS assay for identifying genotoxic compounds that show differential cytotoxicity against isogenic chicken DT40 cell lines with known DNA damage response pathways - wild type cell line (AID 743012). Note: nearly all actives have a fitted effect of over 60% in size. Note: potency is the fitted concentration of half-maximal effect. Put shortly: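 Viability by ATP luminescence (CellTiter-Glo, 30 min RT) after 40 h compound treatment at 37 C/5% CO2, using 300 parental DNA repair-proficient DT40 cells per well.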

Test [8] in a line: qHTS assay for identifying genotoxic compounds that show differential cytotoxicity against isogenic chicken DT40 cell lines with known DNA damage response pathways - Rev3 mutant cell line (AID 743014). Note: nearly all actives have a fitted effect of over 55% in size. Note: potency is the fitted concentration of half-maximal effect.
Test [9] is described as follows: qHTS assay for identifying genotoxic compounds that show differential cytotoxicity against isogenic chicken DT40 cell lines with known DNA damage response pathways - Rad54/Ku70 mutant cell line (AID 743015). Note: nearly all actives have a fitted effect of over 60% in size. Note: potency is the fitted concentration of half-maximal effect.
A short description of test [10]: qHTS assay to identify small molecule antagonists of the androgen receptor (AR) signaling pathway - cell viability counter screen (AID 743033; note: nearly all actives have a fitted effect of over 45% in size).
Test [11] is described as follows: qHTS assay to identify small molecule antagonists of the androgen receptor (AR) signaling pathway using the MDA cell line - cell viability counter screen (AID 743041; note: nearly all actives have a fitted effect of over 45% in size). Put shortly: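 qHTS viability read-out; MDA-kb2 AR-luc; R1881-stimulated; 16 h exposure at 37C, 0% CO2; CellTiter-Fluor, 30 min; fluorescence intensity.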
Test [12] can be described thus: qHTS assay to test for compound auto fluorescence at 590 nm (red) in HEK293 cell free culture (AID 720683). In outline: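 Tox21 10K library compounds were pinned into cell-free DMEM with 10% FBS and fluorescence was read at excitation 540 nm. Activity is expressed as Rose Bengal sodium equivalency.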
Test [13] is described as follows: qHTS assay to test for compound auto fluorescence at 535 nm (green) in HepG2 cell free culture (AID 720686).
Test [14] concerns the target Glucocorticoid receptor (Homo sapiens) (UniProt P04150). As to the kind of experiment: qHTS assay to identify small molecule agonists of the glucocorticoid receptor (GR) signaling pathway (AID 720691; active = well fitted activation curve with a large enough effect in the signal ratio in the repeat runs, not every such curve was filed as active; the % refers to the signal ratio). Conditions: GR-bla HeLa, beta-lactamase reporter ratio, 18 h; activation: at 62.4 µM (top of the series). In outline:
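Agonist-mode qHTS in HeLa cells stably expressing a glucocorticoid-response-element beta-lactamase reporter. Fluorescence intensity read with FRET substrate (2 h, room temperature) after 18 h compound treatment at 37 C.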

Test [15] has as its target Androgen receptor (Homo sapiens) (UniProt P10275). Nature of the test: qHTS assay to identify small molecule antagonists of the androgen receptor (AR) signaling pathway (AID 743035; active = well fitted inhibition curve with a large enough effect in the signal ratio in the repeat runs, not every such curve was filed as active; the % refers to the signal ratio). In outline:
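Antagonist mode: AR-bla HEK293 cells co-treated with test compounds and agonist R1881 for 16 h at 37C, 5% CO2. Beta-lactamase activity read as FRET fluorescence after 2 h room-temperature substrate loading.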

The target is the same in test [16]. As to the kind of experiment: qHTS assay to identify small molecule agonists of the androgen receptor (AR) signaling pathway using the MDA cell line (AID 743040; note: nearly all actives have a fitted effect of over 20% in size). Put shortly: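 Agonist activity is measured as luciferase luminescence in human MDA-kb2 cells whose MMTV reporter responds to both AR and GR. Compounds in DMSO incubate 16 h at 37C, 0% CO2, and ONE-Glo is read after 30 min.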

Test [17] shares this target. Nature of the test: qHTS assay to identify small molecule antagonists of the androgen receptor (AR) signaling pathway using the MDA cell line (AID 743042; note: nearly all actives have a fitted effect of over 55% in size). In outline: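 MDA-kb2 cells (human breast carcinoma, stably carrying an MMTV-luciferase reporter responsive to AR and GR) were plated at 3,000 cells/well and preincubated 5 hr at 37C, then given compound plus R1881 agonist for 16 h. ONE-Glo luminescence was read.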

Test [18] concerns the target Glucocorticoid receptor (Homo sapiens) (UniProt P04150). Nature of the test: qHTS assay to identify small molecule antagonists of the glucocorticoid receptor (GR) signaling pathway (AID 720692; active = well fitted inhibition curve with a large enough effect in the signal ratio in the repeat runs, not every such curve was filed as active; the % refers to the signal ratio; note: potency is the fitted concentration of half-maximal effect). Put shortly: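 Inhibition of dexamethasone-driven (5 nM final) beta-lactamase expression was measured in GRE-reporter HeLa cells over 18 h at 37C. Fluorescence was read after 2 h with the B/G FRET substrate at room temperature.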

Test [19] concerns the target Androgen receptor (Homo sapiens) (UniProt P10275). As to the kind of experiment: qHTS assay to identify small molecule agonists of the androgen receptor (AR) signaling pathway (AID 743036; active = well fitted activation curve with a large enough effect in the signal ratio in the repeat runs, with a control signal flat, not every such curve was filed as active; the % refers to the signal ratio). Put shortly: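 Agonist activity was scored by beta-lactamase reporter fluorescence in stably transfected HEK293 cells exposed to compounds for 16 h at 37C and 5% CO2. Substrate loading took 2 h at room temperature.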

Values without a mark were called inactive. Inconclusive results are not listed. Active and inactive are the calls of the source. Unless noted, calls come from the whole dose curve; as a rule, active = well fitted curve in the direction sought with a large enough effect in the repeat runs; inconclusive = weak or mixed curves; inactive = no such curve, though single readings can be large; an effect the other way counts as inactive or inconclusive.
% is set by controls: 0 for no effect and ±100 for the full control effect; tags give direction and shape of the fitted curve or compound fluorescence and quenching.

Androgen receptor (Homo sapiens), sequence (P10275 whole entry, looked up): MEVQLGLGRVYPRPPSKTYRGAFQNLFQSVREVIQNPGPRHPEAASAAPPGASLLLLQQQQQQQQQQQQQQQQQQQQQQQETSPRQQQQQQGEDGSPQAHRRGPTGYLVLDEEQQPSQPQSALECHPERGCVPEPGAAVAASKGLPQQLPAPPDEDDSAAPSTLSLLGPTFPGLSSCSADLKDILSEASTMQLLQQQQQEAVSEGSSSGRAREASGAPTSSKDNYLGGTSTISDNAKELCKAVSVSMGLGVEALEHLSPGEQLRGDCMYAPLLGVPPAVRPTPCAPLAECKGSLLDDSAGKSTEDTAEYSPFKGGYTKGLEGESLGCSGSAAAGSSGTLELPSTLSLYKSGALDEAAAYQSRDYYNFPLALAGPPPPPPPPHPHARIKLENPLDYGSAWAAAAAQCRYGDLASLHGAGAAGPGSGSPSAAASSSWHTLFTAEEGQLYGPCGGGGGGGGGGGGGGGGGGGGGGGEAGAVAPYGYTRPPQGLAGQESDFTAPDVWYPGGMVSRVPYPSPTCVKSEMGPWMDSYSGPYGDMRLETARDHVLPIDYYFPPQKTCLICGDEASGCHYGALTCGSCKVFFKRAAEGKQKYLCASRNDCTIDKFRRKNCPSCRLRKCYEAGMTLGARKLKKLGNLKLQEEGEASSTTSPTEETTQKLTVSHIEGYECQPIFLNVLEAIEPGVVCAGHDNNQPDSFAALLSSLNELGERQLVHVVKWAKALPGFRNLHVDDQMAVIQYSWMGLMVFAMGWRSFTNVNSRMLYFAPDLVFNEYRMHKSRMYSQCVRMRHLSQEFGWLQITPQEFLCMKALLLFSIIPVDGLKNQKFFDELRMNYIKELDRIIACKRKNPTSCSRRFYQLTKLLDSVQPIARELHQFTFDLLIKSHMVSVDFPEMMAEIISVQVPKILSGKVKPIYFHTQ
Glucocorticoid receptor (Homo sapiens), sequence (P04150 whole entry, looked up): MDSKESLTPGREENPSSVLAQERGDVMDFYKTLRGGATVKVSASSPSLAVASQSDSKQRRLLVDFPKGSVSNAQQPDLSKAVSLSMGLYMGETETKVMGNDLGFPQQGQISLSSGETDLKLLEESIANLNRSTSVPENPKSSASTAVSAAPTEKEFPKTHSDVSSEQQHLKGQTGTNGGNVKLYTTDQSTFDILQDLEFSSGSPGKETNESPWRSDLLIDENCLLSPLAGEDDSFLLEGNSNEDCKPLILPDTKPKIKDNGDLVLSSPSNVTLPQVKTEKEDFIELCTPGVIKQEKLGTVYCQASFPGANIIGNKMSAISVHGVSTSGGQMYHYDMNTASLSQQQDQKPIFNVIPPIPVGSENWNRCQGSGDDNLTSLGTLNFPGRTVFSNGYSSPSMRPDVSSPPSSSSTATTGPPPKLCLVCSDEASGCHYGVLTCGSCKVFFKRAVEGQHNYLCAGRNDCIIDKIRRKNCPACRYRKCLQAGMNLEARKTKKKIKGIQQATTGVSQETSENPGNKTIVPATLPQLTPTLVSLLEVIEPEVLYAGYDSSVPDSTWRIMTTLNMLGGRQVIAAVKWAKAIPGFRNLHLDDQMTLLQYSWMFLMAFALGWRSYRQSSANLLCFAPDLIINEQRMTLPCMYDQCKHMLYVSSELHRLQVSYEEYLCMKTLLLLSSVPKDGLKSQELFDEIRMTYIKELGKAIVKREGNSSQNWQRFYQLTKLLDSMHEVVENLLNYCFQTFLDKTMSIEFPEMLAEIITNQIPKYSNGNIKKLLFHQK

Consider `Oc1ccc(Cl)c(Cl)c1`, for which the outcome in test [1], in test [2] and in [3] was inactive. Moreover, the Potency result in test [4], in test [5], in test [6], in test [7], in test [8] and in test [9] was “inactive” each time. The Potency entry in test [10] and in test [11] was “inactive” in each case.

On to `O=C(O)[C@H](O)[C@@H](O)C(=O)O`, for which the compound was called inactive in test [1], in [2], in [12] and in [3]. Moreover, the Potency entry in test [4], in [13], in test [5], in test [7], in [8] and in test [9] was “inactive” throughout. Besides, the Potency result in test [10] and in test [11] was “inactive” in each case.

`S=C=NCCc1ccccc1`: the outcome in [1], in test [2], in [12], in [3] and in test [16] was inactive. In addition, the Potency result in test [4], in [13], in [5], in test [14], in [7] and in [9] was “inactive” each time. Also, the Potency entry in [10], in test [15], in test [11] and in [17] was “inactive” throughout.

As for `O=C(NC(=O)c1ccccc1Cl)Nc1ccc(OC(F)(F)F)cc1`, the result in test [1], in test [2], in [3] and in test [16] was inactive. Moreover, the Potency result in test [4], in [5], in test [14], in [18], in test [7] and in test [9] was “inactive” in each case. Further, the Potency result in test [10], in [15], in test [11] and in test [17] was “inactive” throughout.

Take `COc1ccc2c(c1OC)C(=O)O[C@@H]2[C@H]1c2cc3c(cc2CCN1C)OCO3`: the call in test [1], in test [2], in test [12], in test [3], in test [19] and in test [16] was inactive. Also, the Potency result in [4], in [5], in test [6], in [7], in [9] and in test [10] was “inactive” in each case. Besides, the Potency entry in [15], in test [11] and in [17] was “inactive” in each case.

As for `CC[C@]1(O)CC[C@H]2[C@@H]3CCC4=CCCC[C@@H]4[C@H]3CC[C@@]21C`, the outcome in test [1], in test [2], in [12] and in test [3] was inactive. Besides, the Potency entry in [4], in test [13], in test [5], in [10] and in test [11] was “inactive” throughout. The Potency in test [18] was 1.69 µM (active); in test [7], 8.41 µM (active); in test [8], 9.44 µM (active); in [9], 13.3 µM (active).

In the case of `O=S(=O)(O)F`, the outcome in test [1], in test [2], in test [12] and in test [3] was inactive. The Potency result in test [4], in [13], in test [5], in test [6], in [7] and in [8] was “inactive” each time. Besides, the Potency result in [9], in [10] and in test [11] was “inactive” in each case.

For the compound `CC1CCCC1`, the Potency result in test [14], in test [7], in [9], in test [10] and in [11] was “inactive” in each case.

For `CC1CN1` (stereo not drawn), the result in test [1], in test [2], in [12] and in test [3] was inactive. Moreover, the Potency result in test [4], in [13], in test [5], in [6], in test [10] and in test [11] was “inactive” in each case.

On to `N#Cc1c2ccccc2cc2ccccc12`, for which the compound was called inactive in test [1], in test [2], in test [3] and in test [16]. Moreover, the Potency in test [4] is 2.51 µM [fluorescent] (active); in test [5], 2.82 µM [fluorescent] (active). Moreover, the Potency entry in test [6], in [8], in [9], in test [10], in test [11] and in test [17] was “inactive” throughout.

With `Oc1ccc2[nH]cc(CCCCN3CC=C(c4ccccc4)CC3)c2c1`, the compound was called inactive in test [1], in test [2], in test [12] and in test [3]. Also, the Potency result in [4], in [13], in test [5], in test [14], in [6] and in test [10] was “inactive” in each case. Moreover, the Potency entry in test [11] was “inactive”. Also, the values for the Potency in test [7], in [8] and in test [9] were 5.96 µM (active), 5.96 µM (active) and 7.5 µM (active), respectively.

Turning to `[C-]1=CC=CC1.[Cl][Zr+2][Cl].c1cc[cH-]c1`, the outcome in [1], in test [2], in test [12] and in test [3] was inactive. The Potency result in test [6], in test [7], in test [8], in test [9], in test [10] and in [11] was “inactive” each time.

Take `CC(=O)[O-].CC(=O)[O-].O.O.O.[Pb+2]`: the call in test [1], in test [2], in test [12] and in [3] was inactive. In addition, the Potency entry in test [4], in [13], in test [5], in test [7] and in test [10] was “inactive” in each case.

Consider `CN`, for which the result in test [1], in test [2] and in test [12] was inactive. Also, the Potency result in [4], in test [13], in test [5], in [14], in test [18] and in test [6] was “inactive” each time. Further, the Potency entry in test [7], in [9], in test [10] and in test [11] was “inactive” throughout.

Turning to `CCN(CC)Cc1nccn1-c1ccc([N+](=O)[O-])cc1C(=O)c1ccccc1Cl`, the call in test [1], in test [2] and in test [3] was inactive. The Potency result in test [4], in test [13], in test [5], in test [14], in test [18] and in [6] was “inactive” in each case. The Potency result in test [10] and in [11] was “inactive” in each case. Also, the Potency in test [7] and in test [8] was 29.8 µM (active) throughout.

For `COc1c2c(cc3c1OCO3)CCN(C)C2`, in [1], the fluorescence, % of fluorescein is -0.0183% [at 18.6 µM]. Besides, the activity change in [2] is -0.0284% [at 18.6 µM]. Also, the fluorescence, % of Rose Bengal in [3] is -0.194% [at 18.6 µM]. For the same compound, the fluorescence, % of fluorescent control is -0.0127% [at 18.6 µM] in test [4] and -0.0807% [at 18.6 µM] in [5]. Further, in test [13], the fluorescence, % of fluorescein control was -0.0107% [at 18.6 µM]. Besides, the Potency entry in test [14], in [18], in [6], in test [7], in test [8] and in test [9] was “inactive” in each case. The Potency result in test [10] and in [11] was “inactive” each time.
